PubChem BioAssay (Tox21)
Where “and” joins values, the source holds several entries; their conditions need not be identical. Equal values may be shown once. Results filed as inconclusive are left out. Some structures have more than one record in an assay (separate samples or runs), and their calls can disagree. Calls of active or inactive are those of the source. Unless noted, calls come from the whole dose curve.

Tests used:
[1] = Nuclear factor erythroid 2-related factor 2/antioxidant responsive element (Nrf2/ARE) small molecule agonists: qHTS cell viability counter screen in human keratinocytes (AID 1919968; active = well fitted curve in the direction sought with a large enough effect in the repeat runs; an effect the other way counts as inactive or inconclusive; note: nearly all actives have a fitted effect of over 55% in size; note: potency is the fitted concentration of half-maximal effect)
In short: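 KeratinoSens HaCaT cells, 1,500/well, preincubated 5 h, then exposed to compounds in DMSO for 23 h at 37 C/5% CO2. Viability read as CellTiter-Fluor fluorescence after 1 h, in the same wells as the ARE-luciferase read.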

[2] = molecular target: KiSS-1 receptor (Homo sapiens) (UniProt Q969F8); experiment: Human kisspeptin (KISS1R) small molecule agonists, calcium flux assay in KISS1R-HEK293 cells (AID 1920064; active = well fitted curve in the direction sought with a large enough effect in the repeat runs; an effect the other way counts as inactive or inconclusive)
Sequence of KiSS-1 receptor (Homo sapiens) (Q969F8 whole entry, looked up): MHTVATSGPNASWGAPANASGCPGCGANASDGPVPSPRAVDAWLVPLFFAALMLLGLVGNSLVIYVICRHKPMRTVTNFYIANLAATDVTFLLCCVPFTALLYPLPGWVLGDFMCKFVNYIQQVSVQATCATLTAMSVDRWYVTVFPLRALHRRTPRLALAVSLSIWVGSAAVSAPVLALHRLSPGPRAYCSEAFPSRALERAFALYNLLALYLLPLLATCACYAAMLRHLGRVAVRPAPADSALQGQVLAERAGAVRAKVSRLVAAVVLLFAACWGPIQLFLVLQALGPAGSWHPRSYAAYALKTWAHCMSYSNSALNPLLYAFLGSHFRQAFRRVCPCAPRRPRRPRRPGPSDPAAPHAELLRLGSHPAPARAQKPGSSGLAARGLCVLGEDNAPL
In short: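 HEK293 cells stably expressing human KISS1R were loaded with calcium dye for 1 h at 37 C, then given compound; fluorescence (Ex/Em 480/540) was read kinetically for 3 min. Fifteen concentrations, triplicate.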

[3] = G protein-coupled receptor (GPCR) small molecule agonists, calcium flux assay: HEK293 wild type cell line counter screen (AID 1920065)
In short: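 Wild-type HEK293 cells plated 18 h, loaded with calcium dye 1 h at 37 C, then compounds added in agonist mode (ATP as positive control). Kinetic fluorescence Ex/Em 480/540 recorded 3 min at 1 sec intervals; 15 concentrations, triplicate.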

[4] = p53 small molecule agonists, cell-based qHTS assay with human liver microsomes (AID 1963577)
In short: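 p53RE-bla reporter cells were pre-incubated 5 h at 37 C, then treated with compounds plus human liver microsomes (0.5 mg/mL final) and NADPH (0.5 mg/mL final) for 16 h at 37 C. Beta-lactamase activity was read by LiveBLAzer fluorescence after 2 h at room temperature.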

[5] = p53 small molecule agonists, cell-based qHTS assay with rat liver microsomes (AID 1963578)
In short: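 p53RE-bla cells were exposed to compounds together with rat liver microsomes (0.5 mg/mL final) and NADPH (0.5 mg/mL final) for 16 h at 37 C, then read by LiveBLAzer beta-lactamase fluorescence after 2 h at room temperature.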

[6] = p53 small molecule agonists, cell-based qHTS assay with human liver microsomes: qHTS cell viability counter screen (AID 1963579); note: nearly all actives have a fitted effect of over 45% in size
In short: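 p53RE-bla cells (4,000/well) were pre-incubated 5 h at 37 C, then given compounds in DMSO plus human liver microsomes (0.5 mg/mL final) and NADPH (0.5 mg/mL final) for 16 h at 37 C. Viability was read by CellTiter-Glo luminescence.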

[7] = p53 small molecule agonists, cell-based qHTS assay with rat liver microsomes: qHTS cell viability counter screen (AID 1963580); note: nearly all actives have a fitted effect of over 45% in size
In short: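 p53RE-bla HCT-116 cells (4,000/well) rested 5 h at 37 C, then given Tox21 compounds in DMSO with rat liver microsomes (0.5 mg/mL final) plus NADPH (0.5 mg/mL final) for 16 h at 37 C. Viability read by CellTiter-Glo luminescence after 30 min at room temperature.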

[8] = p53 small molecule agonists, cell-based qHTS assay: qHTS cell viability counter screen (AID 1963581); note: nearly all actives have a fitted effect of over 45% in size
In short: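 p53RE-bla HCT-116 cells, compounds added 5 h after plating and incubated 16 h at 37 C. Cytotoxicity measured in the same wells as intracellular ATP by CellTiter-Glo luminescence after 30 min at room temperature.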

[9] = p53 small molecule agonists, cell-based qHTS assay (AID 1963582; active = well fitted activation curve with a large enough effect in the signal ratio in the repeat runs, not every such curve was filed as active; the % refers to the signal ratio)
In short: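 p53RE-bla reporter cells, compounds added in DMSO after 5 h plating, incubated 16 h at 37 C. Beta-lactamase read via 2 h room-temperature LiveBLAzer B/G FRET substrate, fluorescence intensity.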

[10] = molecular target: 5-hydroxytryptamine receptor 2A (Homo sapiens) (UniProt P28223); experiment: 5-hydroxytryptamine receptor 2A (HTR2A) small molecule antagonists, cell-based qHTS assay (AID 1963586); note: nearly all actives have a fitted effect of over 45% in size
Sequence of 5-hydroxytryptamine receptor 2A (Homo sapiens) (P28223 whole entry, looked up): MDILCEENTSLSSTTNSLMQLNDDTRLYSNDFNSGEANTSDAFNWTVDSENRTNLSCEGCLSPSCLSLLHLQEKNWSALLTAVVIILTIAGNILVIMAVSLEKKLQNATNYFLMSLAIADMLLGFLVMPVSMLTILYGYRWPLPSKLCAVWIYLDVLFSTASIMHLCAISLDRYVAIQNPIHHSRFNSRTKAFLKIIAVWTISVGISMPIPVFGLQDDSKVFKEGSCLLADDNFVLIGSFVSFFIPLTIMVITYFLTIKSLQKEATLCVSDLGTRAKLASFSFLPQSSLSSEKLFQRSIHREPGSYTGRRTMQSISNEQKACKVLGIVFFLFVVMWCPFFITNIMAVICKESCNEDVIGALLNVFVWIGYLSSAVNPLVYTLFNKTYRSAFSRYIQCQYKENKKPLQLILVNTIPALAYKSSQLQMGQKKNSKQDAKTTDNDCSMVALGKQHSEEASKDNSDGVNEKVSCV
In short: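 Antagonist-mode intracellular calcium assay: DOI (4 nM) added after 5 min compound pre-incubation at room temperature to dye-loaded HTR2A-CHO cells. Fluorescence followed for 3 min, sampled every second.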

[11] = molecular target: 5-hydroxytryptamine receptor 2A (Homo sapiens) (UniProt P28223); experiment: 5-hydroxytryptamine receptor 2A (HTR2A) small molecule agonists, cell-based qHTS assay (AID 1963587); note: nearly all actives have a fitted effect of over 30% in size
In short: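 HTR2A-CHO cells, plated 18 h at 37 C/5% CO2, dye-loaded 1 h at 37 C; compounds in DMSO added by pin tool (agonist mode). Intracellular calcium flux read as kinetic fluorescence on FDSS over 2 min at 1 s intervals.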

[12] = molecular target: Muscarinic acetylcholine receptor M1 (Homo sapiens) (UniProt P11229); experiment: Cholinergic receptor muscarinic 1 (CHRM1) small molecule antagonists, cell-based qHTS assay (AID 1963588); note: nearly all actives have a fitted effect of over 40% in size
Sequence of Muscarinic acetylcholine receptor M1 (Homo sapiens) (P11229 whole entry, looked up): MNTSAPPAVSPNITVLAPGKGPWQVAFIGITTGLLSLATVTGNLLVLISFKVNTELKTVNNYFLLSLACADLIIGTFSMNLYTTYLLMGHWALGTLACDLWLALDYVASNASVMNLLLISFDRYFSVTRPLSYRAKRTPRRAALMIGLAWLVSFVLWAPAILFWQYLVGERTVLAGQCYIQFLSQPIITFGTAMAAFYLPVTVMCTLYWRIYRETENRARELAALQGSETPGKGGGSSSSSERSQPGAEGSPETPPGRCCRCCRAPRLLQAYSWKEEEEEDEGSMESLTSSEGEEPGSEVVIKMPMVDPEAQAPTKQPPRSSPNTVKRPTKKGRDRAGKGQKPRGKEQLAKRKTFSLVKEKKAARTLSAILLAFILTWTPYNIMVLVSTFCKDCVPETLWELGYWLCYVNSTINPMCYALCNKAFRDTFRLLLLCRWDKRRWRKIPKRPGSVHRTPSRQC
In short: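 CHRM1-CHO calcium-flux assay, antagonist mode. Cells were seeded 18 h, dye-loaded 1 h at 37 C and given compound for 5 min at RT, then acetylcholine was added at 50nM. FDSS fluorescence was read 3 min; 15 concentrations, three runs.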

[13] = molecular target: Muscarinic acetylcholine receptor M1 (Homo sapiens) (UniProt P11229); experiment: Cholinergic receptor muscarinic 1 (CHRM1) small molecule agonists, cell-based qHTS assay (AID 1963589); note: nearly all actives have a fitted effect of over 35% in size
In short: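 CHO cells stably expressing human CHRM1 were loaded with calcium dye for 1 h at 37 C, then compound was added in agonist mode. Intracellular calcium fluorescence was followed kinetically at 1 s intervals. Fifteen concentrations were tested in three independent runs.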

[14] = molecular target: Beta-2 adrenergic receptor (Homo sapiens) (UniProt P07550); experiment: Adrenergic beta2 receptor (ADRB2) small molecule antagonists, cell-based qHTS assay (AID 1963592); note: series mostly up to about 92 µM; nearly all actives have a fitted effect of over 50% in size
Sequence of Beta-2 adrenergic receptor (Homo sapiens) (P07550 whole entry, looked up): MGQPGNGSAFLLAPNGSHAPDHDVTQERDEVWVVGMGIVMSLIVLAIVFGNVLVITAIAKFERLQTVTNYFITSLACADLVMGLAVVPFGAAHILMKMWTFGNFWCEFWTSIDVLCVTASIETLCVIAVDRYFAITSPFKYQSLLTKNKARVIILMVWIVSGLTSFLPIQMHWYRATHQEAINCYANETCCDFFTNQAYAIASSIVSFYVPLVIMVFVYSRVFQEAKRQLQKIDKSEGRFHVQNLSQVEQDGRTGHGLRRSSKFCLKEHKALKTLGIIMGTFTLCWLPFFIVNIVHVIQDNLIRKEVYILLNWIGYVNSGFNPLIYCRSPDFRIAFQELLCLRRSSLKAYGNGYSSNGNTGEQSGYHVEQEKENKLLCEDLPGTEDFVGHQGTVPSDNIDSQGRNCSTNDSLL
In short: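 Cells (CHO, stable ADRB2 overexpression) incubated 18-20hr at 37C; compounds added from DMSO; agonist mix (1nM isoproterenol, 100uM IBMX, 25uM Ro-20-1724) added; 0.5hr RT; d2-cAMP and anti-cAMP-cryptate added; 1hr RT; 665/615 nm read.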

[15] = molecular target: Beta-2 adrenergic receptor (Homo sapiens) (UniProt P07550); experiment: Adrenergic beta2 receptor (ADRB2) small molecule agonists, cell-based qHTS assay (AID 1963593);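 note: CHO cells stably overexpressing human ADRB2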
In short: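 CHO cells stably over-expressing ADRB2 were plated overnight at 37C, then dosed with compounds plus a stimulation mix containing 100uM IBMX and 25uM Ro-20-1724 for 0.5hr at room temperature. cAMP was measured by HTRF competition, 1hr.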

[16] = molecular target: D(2) dopamine receptor (Homo sapiens) (UniProt P14416); experiment: Dopamine D2 receptor (DRD2) small molecule agonists, cell-based qHTS assay (AID 1963594); note: nearly all actives have a fitted effect of over 35% in size
Sequence of D(2) dopamine receptor (Homo sapiens) (P14416 whole entry, looked up): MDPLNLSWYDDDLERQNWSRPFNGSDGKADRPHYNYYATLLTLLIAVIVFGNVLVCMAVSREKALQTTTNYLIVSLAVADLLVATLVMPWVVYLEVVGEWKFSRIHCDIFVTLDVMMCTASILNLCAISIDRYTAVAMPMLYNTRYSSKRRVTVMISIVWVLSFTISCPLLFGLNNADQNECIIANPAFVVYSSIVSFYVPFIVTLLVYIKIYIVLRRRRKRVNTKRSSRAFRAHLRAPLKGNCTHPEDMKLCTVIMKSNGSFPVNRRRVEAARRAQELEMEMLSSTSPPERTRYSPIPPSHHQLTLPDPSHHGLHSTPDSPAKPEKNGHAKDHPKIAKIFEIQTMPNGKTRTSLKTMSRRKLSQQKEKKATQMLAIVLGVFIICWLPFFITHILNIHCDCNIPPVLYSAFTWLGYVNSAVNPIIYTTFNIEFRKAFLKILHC
In short: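 HEK293 cells stably expressing DRD2 were cultured 24 h at 37 C, then given Ro20-1724 (0.1 mM final) and compounds for 10 min at room temperature. NKH477 (200nM) was then added for 30 min. cAMP was read by HTRF.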

[17] = molecular target: D(2) dopamine receptor (Homo sapiens) (UniProt P14416); experiment: Dopamine D2 receptor (DRD2) small molecule antagonists, cell-based qHTS assay (AID 1963595; active = well fitted inhibition curve with a large enough effect in the signal ratio in the repeat runs, with a control signal flat; the % refers to the signal ratio; note: potency is the fitted concentration of half-maximal effect)
In short: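 Stable D2 receptor HEK293 line, 24 h after seeding. Compound preincubated 10 min, then quinpirole (12 nM) with forskolin analogue NKH477 (200 nM), 30 min, room temperature. Detection by time-resolved FRET of cAMP.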

[18] = cAMP Responsive Elements (CRE) small molecule agonists, cell-based qHTS assay (AID 1963590)
In short: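 CRE-bla HEK 293T cells, 2,000/well in DMEM with 10% dialyzed FBS and 25 mM HEPES, pre-incubated 18 h at 37 C, then exposed to compound 3 h at 37 C. Beta-lactamase reporter read with LiveBLAzer B/G FRET substrate after 2 h at room temperature.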

[19] = cAMP Responsive Elements (CRE) small molecule antagonists, cell-based qHTS assay (AID 1963591; active = well fitted inhibition curve with a large enough effect in the signal ratio in the repeat runs, not every such curve was filed as active; the % refers to the signal ratio)
In short: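 CRE-bla HEK293T cells plated 18 h, then given compound plus NKH477 at 0.25 uM final for 3 h at 37C. Beta-lactamase reporter read with LiveBLAzer B/G FRET substrate after 2 h at room temperature.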

Measured: Potency
% is set by controls: 0 for no effect and ±100 for the full control effect.

CCCC[P+](CCCC)(CCCC)CCCC
inactive: [1] | [2] | [3] | [4] | [5] | [6] | [7] | [8] | [9] | [10] | [11] | [12] | [13] | [14] | [15] | [16] | [17]

CC/C(=C(\c1ccccc1)c1ccc(OCCN(C)C)cc1)c1ccccc1
active: [1] 24.3 µM [middle of 5 runs] | [17] 38.9 µM and 61.1 µM
inactive: [2] | [3] | [4] | [5] | [6] | [18] | [19]

Cc1ccc(C)c(O)c1C
inactive: [1] | [2] | [3] | [4] | [5] | [6] | [7] | [8] | [9] | [10] | [11] | [12] | [13] | [18] | [19] | [14] | [15] | [16] | [17]

Cc1c(OCC(F)(F)F)ccnc1CS(=O)c1nc2ccccc2[nH]1 (configuration not stated)
inactive: [1] | [2] | [3] | [4] | [5] | [6] | [7] | [8] | [9] | [19] | [15] | [17]

C[Si](O[Si](C)(C)C)O[Si](C)(C)C
inactive: [1] | [2] | [3] | [4] | [5] | [6] | [7] | [8] | [9] | [10] | [11] | [12] | [13] | [18] | [19] | [14] | [15] | [16] | [17]

CC[C@H](C)C(=O)O[C@H]1C[C@@H](C)C=C2C=C[C@H](C)[C@H](CC[C@@H]3C[C@@H](O)CC(=O)O3)[C@H]21
69.6 µM (active) and inactive: [1]
inactive: [2] | [3] | [4] | [5] | [6] | [7] | [8] | [9] | [18] | [14] | [17]

CCCN(CCC)C(=O)SCC
inactive: [1] | [2] | [3] | [4] | [5] | [6] | [7] | [8] | [9] | [10] | [11] | [12] | [13] | [18] | [19] | [14] | [15] | [16] | [17]

Oc1ccccc1
inactive: [1] | [2] | [3] | [4] | [5] | [6] | [7] | [8] | [9] | [18] | [19] | [14] | [15] | [16] | [17]

CCCCOC(=O)c1ccc(N)cc1
inactive: [1] | [2] | [3] | [4] | [5] | [6] | [7] | [8] | [9] | [18] | [19] | [14] | [15] | [17]

Cc1ccc(C)c(S(=O)(=O)O)c1
inactive: [1] | [2] | [3] | [4] | [5] | [6] | [7] | [9] | [10] | [12] | [13] | [18] | [19] | [14] | [15] | [16] | [17]

CS(=O)(=O)c1ccc([C@@H](O)[C@@H](CO)NC(=O)C(Cl)Cl)cc1
inactive: [1] | [2] | [3] | [4] | [5] | [6] | [7] | [8] | [9] | [18] | [14] | [16] | [17]

CCOC(=O)NNc1nncc2ccccc12
inactive: [1] | [2] | [3] | [4] | [5] | [6] | [7] | [8] | [9] | [10] | [11] | [12] | [13] | [18] | [19] | [14] | [15] | [16] | [17]

CC(C)(CO)COC(=O)C(C)(C)CO
inactive: [1] | [2] | [3] | [4] | [5] | [6] | [7] | [8] | [9] | [10] | [11] | [12] | [13] | [18] | [19] | [14] | [16] | [17]

CC(CCO)CC(C)(C)C (configuration not stated)
inactive: [1] | [2] | [3] | [4] | [5] | [6] | [7] | [8] | [9] | [10] | [11] | [18] | [19] | [14] | [16] | [17]

N[C@@H](Cc1cc(I)c(Oc2ccc(O)c(I)c2)c(I)c1)C(=O)O
inactive: [1] | [2] | [3] | [4] | [5] | [6] | [7] | [8] | [9] | [18] | [19] | [14] | [17]
